Shiga inhibitor: Shiga toxin inhibition; Vero cells, Shiga toxin protein synthesis inhibition reporter; inhibition, % at 38.7 µM; hit rate 9.2% among 290,000; AID 2315; in the data active means inhibition mostly above about 28%, no sharp cut-off; inactive means mostly below about 43%
CHX counter: counter-screen for Shiga toxin inhibitors: cycloheximide protein synthesis inhibition; cell reporter, cycloheximide protein synthesis inhibition counterscreen; max response, %; hit rate 12% among 300,000; AID 2314; in the data active means max response mostly above about 13%, no sharp cut-off; inactive means mostly below about 14%; further: read at 38.3 µM for the half of the compounds with a filed dose
SARS PLP yeast: blocks SARS-CoV papain-like protease in a yeast assay; S. cerevisiae expressing SARS-CoV PLpro, growth rescue; Potency, µM (series often up to 32.9 µM), hits mostly activators; hit rate 0.19% among 330,000; AID 485353; further: nearly all actives have a fitted effect of over 55% in size
NS1 function inh: inhibitors of influenza NS1 protein function. Potency, µM (highest dose often 46.1 µM). hit rate 0.4% among 270,000. AID 2326; further: actives are rising curves; nearly all actives have a fitted effect of over 50% in size
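Recovery from NS1-induced slow growth read by OD600 in budding yeast switched to galactose assay medium (pH 6.0, -URA) at 1:100 dilution. Compound 23 nl per well; the matching strain lacking NS1 serves as control.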
Each line names hits and unclear results; the compound was inactive in the other large screens. Only some compounds are listed: those with a hit (about 12% of all), similar ones and a draw of the others. Unless noted, the call rests on the fitted dose curve.

C/C(=N/NC(=O)c1ccc2c(c1)OCO2)c1ccc(Br)s1	Shiga inhibitor 49 (no result: NS1 function inh)
CCOC(=O)C1=C(COC(=O)/C=C/c2cccc([N+](=O)[O-])c2)NC(=O)NC1C (stereo not given)	none (no result: Shiga inhibitor, CHX counter, NS1 function inh)
CCCOC1CCCN(C(=O)CCc2nnc(CCCCc3ccccc3)o2)C1 (stereo not given)	Shiga inhibitor 41.5, CHX counter 33.8
COc1ccc(Oc2ccc(-c3ccn[nH]3)cc2)cc1	Shiga inhibitor 77, CHX counter 32
Cc1cc2c(s1)c1cnn(Cc3ccc(C(F)(F)F)cc3)c(=O)c1n2C	none (no result: SARS PLP yeast, NS1 function inh)
CN(C)c1ccc(NS(=O)(=O)c2cc(Cl)ccc2Cl)cc1	CHX counter 21
CSc1ncccc1C(=O)OCc1ccc(COC(=O)c2cccnc2SC)cc1	none
COc1cc(NC(=O)c2ccc(S(=O)(=O)N(C)c3ccccc3)cc2)cc(OC)c1	none (no result: Shiga inhibitor, CHX counter, NS1 function inh)
COCCN(C(=O)CSc1cc(C)c2ccccc2n1)c1c(N)n(CC(C)C)c(=O)[nH]c1=O	none (no result: Shiga inhibitor, CHX counter, NS1 function inh)
Cc1ccc(C)c(NC(=O)CCc2c(C)nn(-c3ccc(N4CCCCC4)nn3)c2C)c1	none
COc1ccc(Br)cc1CN(C)C(C)C(=O)Nc1cccc(C(C)=O)c1 (stereo not given)	none (no result: NS1 function inh)
O=C(NC1CCCC1)c1cccc(Oc2ccccc2)c1	Shiga inhibitor 78.1, CHX counter 22.8 (no result: NS1 function inh)
CC[C@]1(c2cccc(C)c2)C(=O)N(C(=O)OC)N1C(=O)OC	none
Cc1ccc(C)c2c1cc(C)c1nnc(SCC(=O)Nc3nc4c(s3)CCCC4)n12	none
N#Cc1c(N)nc2c(c1N)CC(=O)N2c1ccc(Cl)cc1	none
CC1CN=C(NC(=O)c2cccc([N+](=O)[O-])c2)S1 (stereo not given)	Shiga inhibitor 26, CHX counter 28, NS1 function inh inconclusive
O=C(Nc1cccc(C(F)(F)F)c1)c1cc(-c2cccs2)on1	CHX counter 23.0
CCOc1ccc(NC(=O)CN2C(=O)c3ccccc3C2=O)cc1	none
Cc1cc(OC(=O)N(C)C)nc(-c2ccc(C)c(Cl)c2)n1	Shiga inhibitor 39
O=C(Cc1ccccc1)NCc1ccncc1	Shiga inhibitor 67.2, CHX counter 41.7
O=C(NC1CCCCCC1)c1ccc(-n2cnnc2)cc1	none
Cc1cc(N/C=C2\CCCCC2=O)no1	CHX counter 16
CCS(=O)(=O)Nc1ccc(-c2nc3cccnc3s2)cc1	Shiga inhibitor 73, CHX counter 41
Cc1oc2ccc(O)cc2c1C(=O)c1ccccc1	CHX counter 14.7
CCOC(=O)Nc1sc2c(c1C(N)=O)CCC(C)C2 (stereo not given)	none
COc1ccc(-c2nnn(CC(=O)N3CCN(c4ccc(F)cc4)CC3)n2)cc1	none
Cc1ccc2c(c1)c1ncnc(N3CCOCC3)c1n2C	Shiga inhibitor 94.3, CHX counter 28.4
CCCc1ccc2oc(C(=O)N(C)Cc3nccs3)c(C)c2c1	Shiga inhibitor 117, CHX counter 56
Cc1cc(C)c(NC(=O)C[C@H](CC(=O)O)c2cccc3ccccc23)c(C(=O)N2CCC3(CCCC3)CC2)c1	NS1 function inh 10µM (no result: Shiga inhibitor, CHX counter, SARS PLP yeast)
CC(=O)Nc1ccc(OCC=C(Cl)Cl)cc1	Shiga inhibitor 25, CHX counter 11
O=C(Nc1ccc(NC(=O)C23CC4CC(CC(C4)C2)C3)cc1)c1cc(F)c(F)cc1Cl	none
Cc1ccccc1OCCCC(=O)Nc1ccc(S(=O)(=O)Nc2onc(C)c2C)cc1	none
N#Cc1nc(-c2ccc(Cl)cc2)oc1NCC1CCCO1 (stereo not given)	Shiga inhibitor 107.7, CHX counter 20.7
Cc1c(O)ccoc1=O	none
CC(C)(C)c1ccc(C(=O)Nc2ccc(NC(=O)c3ccco3)cc2)cc1	none
CC(=O)c1cccc(N(C(=O)c2cnccn2)C(C(=O)NCc2ccccc2)c2ccco2)c1 (stereo not given)	none
COc1ccc(/C=C2\SC(=O)N(CCn3cnnn3)C2=O)cc1	Shiga inhibitor 82.9, CHX counter 37.3
C(=N\Nc1nc2ccccc2[nH]1)/c1ccc2c(c1)OCO2	Shiga inhibitor 88, CHX counter 35 (no result: NS1 function inh)
COc1ccc(/C(N)=N/OC(=O)C2CCCCC2)cc1	Shiga inhibitor 136, CHX counter 43
COc1ccc(/C=C2\SC(=O)N(CCNC(=O)C3CC4C=CC3C4)C2=O)cc1 (stereo not given)	Shiga inhibitor 101.2, CHX counter 57.8
Cc1ccc(C)c(NC(=O)c2cnn(-c3ccccc3)c2C)c1	CHX counter 40 (no result: Shiga inhibitor)
COc1ccc(C(=O)N/N=C/c2c(CO)cnc(C)c2O)cc1	none (no result: NS1 function inh)
O=C(OCC(=O)N1CCc2ccccc2C1)c1ccc(Cl)c([N+](=O)[O-])c1	none (no result: Shiga inhibitor, CHX counter, NS1 function inh)
Cc1cc(/C=N/O)c(C)n1-c1ccccc1	none
Cc1cc(C)n(Cc2cccc(C(=O)N/N=C/c3ccncc3)c2)n1	none
COc1ccc(CNC(=O)C(=O)NCC2OCCN2S(=O)(=O)c2ccc3c(c2)OCCO3)cc1 (stereo not given)	none
COc1ccccc1/C=C1\Oc2cc(OC(=O)N3CCOCC3)ccc2C1=O	none
Cc1ccc(Sc2ncccc2C(=O)O)c(C)c1	none
CCc1ccc(NC(=O)c2cnc(SC)nc2C)cc1	CHX counter 29
CN(CC(=O)NCc1ccccc1F)S(=O)(=O)c1ccc(Cl)cc1	none
Clc1ccc2c(c1)C1OCCC1C(c1ccco1)N2 (stereo not given)	Shiga inhibitor 66, CHX counter 26
NC1=NC(=Nc2ccc(S(N)(=O)=O)cc2)c2ccccc21	none
COc1ccc(-n2nc(C(=O)NCC(=O)N3CCN(c4ccccn4)CC3)c3ccccc3c2=O)cc1OC	CHX counter 15
O=C(N/N=C/c1cc([N+](=O)[O-])ccc1Cl)c1cnccn1	none
COC(=O)[C@@H](NC(=O)NCCC1=CCCCC1)C(C)C	none
O=C(Nc1c2c(nn1-c1cccc(Cl)c1)CS(=O)(=O)C2)c1ccco1	none
CC(=O)Nc1ccc(NC(=O)c2cc(-c3ccc(C)c(C)c3O)n[nH]2)cc1	CHX counter 29
Cc1ccccc1-n1c(CSC(=N)N)nc2ccccc2c1=O	none
COC(=O)c1ccc(N/C=C/C(=O)c2ccc(OC)c(OC)c2)cc1	none
Cc1ccc(CSc2nc(N)cc(N)n2)cc1	CHX counter 25 (no result: Shiga inhibitor)
C/C(=N\NC(=O)c1cccc2ccccc12)c1ccccn1	none
O=[N+]([O-])c1cccnc1N/N=C/c1ccccc1O	Shiga inhibitor 78, CHX counter 43 (no result: NS1 function inh)
Cc1ccc2[nH]c(C)c(/C=N/Nc3nc4ccccc4s3)c2c1	CHX counter 51
CCCc1ccc2oc(C(=O)N3CCC(O)CC3)c(C)c2c1	Shiga inhibitor 70, CHX counter 44
CCC1CCCCN1C(=O)CSc1nnc(-c2ccco2)o1 (stereo not given)	Shiga inhibitor 62, CHX counter 37
COc1ccc(NC(=O)C2CCN(C(=O)c3cccs3)CC2)cc1	none

Source: PubChem BioAssay (National Center for Advancing Translational Sciences (NCATS))
